According to PubChem BioAssay (NCI):
About 79,000 compounds went through this panel and 15% of them were active in at least one assay; those are over-represented in the sample as a whole. Unmarked numbers belong to inactive results. Activity calls are given as the source filed them. No stated cut-off is given here; in the data, active means growth inhibition above about 70%; inactive means the rest.

Assay: NCI Yeast Anticancer Drug Screen. Data for the rad18 strain (AID 177)
Conditions: S. cerevisiae rad18 mutant growth inhibition, active compounds read high
Procedure: Growth inhibition of yeast strains with defined genetic alterations is measured as a screen for potential anti-cancer activity. Selected strains with alterations in DNA damage repair or cell cycle control were exposed to compounds and growth inhibition was measured relative to vehicle treated controls. The strain used in this assay is rad18

Row | Compound | growth inhibition (at 1.2 µM) | growth inhibition (at 3.7 µM) | growth inhibition (at 11.0 µM) | growth inhibition (at 33.0 µM) | growth inhibition (at 100.0 µM)
1 | CC(C)(C)c1ccc(O)c(C(c2ccc([N+](=O)[O-])cc2)c2cc(C(C)(C)C)ccc2O)c1 | 21% | 41% | 57% | 70% (active) | 88% (active)
2 | O=C(/C=C/c1cccc2ccccc12)c1ccc(Cl)cc1 | 3% | 9% | 5% | 13% | 14%
3 | CC(=O)[O-].O=C([CH-]C(=O)c1ccccc1)c1ccccc1.O=C([CH-]C(=O)c1ccccc1)c1ccccc1.[Sm+3] | 5% | 12% | 43% | 98% (active) | 97% (active)
4 | COc1cc(NCc2ccc3nc(N)nc(N)c3c2C)cc(OC)c1OC | -6% | -2% | 1% | 20% | 77% (active)
5 | Cn1ncc2cc3c(Nc4ccc(Cl)cc4)cccc3nc21 | -2% | -4% | -3% | -2% | 52%
6 | CN(C)c1ccc(N=Nc2ccccn2)cc1 | -16% | -10% | -1% | 83% (active) | 91% (active)
7 | O=C1CC(=O)N(C2CCCCC2)C(=O)N1c1ccccc1S(=O)(=O)Oc1ccccc1 | -15% | -13% | -19% | -18% | 12%
8 | COc1ccc(C(C#N)=C2C=CC(=NO)C=C2)cc1 | 11% | 38% | 90% (active) | 97% (active) | 96% (active)
